The values below come from PubChem BioAssay AID1851 (National Center for Advancing Translational Sciences (NCATS), 2009).

The whole screen tested about 16,000 compounds, of which about 2,600 (16%) were called active. Roughly 20% stayed inconclusive and do not appear here. Only a sample is shown. A number with no mark means an inactive call. Calls come from the whole dose curve; as a rule, active = well fitted curve in the direction sought with a large enough effect; inconclusive = small, poorly fitted or top-dose-only effect, or effect the other way; inactive = no such curve, though single readings can be large or run the other way. Square brackets hold non-standard residues; d marks the D form. Peptide text beside a SMILES is read from it.
% is set by controls: 0 for no effect and ±100 for the full control effect.

In the assay the target is Cytochrome P450 2D6 (Homo sapiens) (UniProt P10635). As to the kind of experiment: Cytochrome panel assay with activity outcomes. The settings on record: recombinant CYP, pro-luciferin dealkylation, luminescence, p450-cyp2d6; series mostly up to 57.1 µM; activity, negative = inhibition: at the top concentration.
Sequence of Cytochrome P450 2D6 (Homo sapiens) (P10635 whole entry, looked up): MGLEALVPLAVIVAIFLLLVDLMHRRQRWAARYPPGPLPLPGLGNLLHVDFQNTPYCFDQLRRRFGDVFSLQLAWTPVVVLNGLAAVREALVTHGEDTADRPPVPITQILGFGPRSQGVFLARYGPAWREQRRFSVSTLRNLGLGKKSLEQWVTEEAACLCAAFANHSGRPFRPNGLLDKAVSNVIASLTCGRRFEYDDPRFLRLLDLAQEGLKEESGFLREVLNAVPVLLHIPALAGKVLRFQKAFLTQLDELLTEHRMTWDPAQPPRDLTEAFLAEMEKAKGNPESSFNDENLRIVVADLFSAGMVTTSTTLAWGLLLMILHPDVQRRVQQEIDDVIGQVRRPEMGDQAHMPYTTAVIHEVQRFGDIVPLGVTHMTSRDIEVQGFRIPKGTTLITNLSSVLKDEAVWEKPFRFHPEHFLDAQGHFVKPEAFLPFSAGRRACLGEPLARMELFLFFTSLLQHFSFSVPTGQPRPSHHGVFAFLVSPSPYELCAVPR
In the case of `O=C(Nc1nnc(SCc2ccc(Cl)cc2Cl)s1)C1COc2ccccc2O1` (stereo not drawn), the “activity, negative = inhibition” value is -7.07%. Turning to `Cc1nc2c(C#N)c(C)[nH]n2c(=O)c1Cc1ccccc1`, the “activity, negative = inhibition” value is -0.766%. As to `CCOC(=O)[C@]1(CC(=O)O)CCCC1=O`, the activity, negative = inhibition is -6.09% [at 11.4 µM]. The same measure, in the same setting: to `Cn1c(=O)[nH]c(=O)c2c1nc(CN1CCOCC1)n2Cc1ccccc1` belongs 6.42%; to `Cc1ccc(NC(=O)NCCCc2ccccc2)cc1`, -26.1%. With `N#CCCn1c(=O)cnc2cnc(Oc3ccccc3)nc21`, the “activity, negative = inhibition” value was 2.41%. On the same count and under the same terms, to `CSCC[C@H](C=O)NC(=O)[C@H](CC(C)C)NC(=O)[C@H](CC(C)C)NC(C)=O` (Ac-Leu-Leu-[dM]-aldehyde) belongs 9.44%; to `O=C(O)Cc1cc(Cl)ccc1O`, 16.8% [at 11.4 µM]. Take `CCN1CCN(CCC(=O)Nc2cccc(OC)c2)CC1`: the “activity, negative = inhibition” value is -7.68%. Same read-out and setting: to `Cc1cccc([C@@H]2CN(C)CCc3c2cc(O)c(O)c3Cl)c1` belongs -0.0741%; to `O=c1nc(-c2ccccc2)cn[nH]1`, 5.87%. In the case of `N=C(N)c1ccccc1`, the “activity, negative = inhibition” value was 0.724%. Same read-out and setting: the result for `CC(C)C(=O)N[C@@H]1CCCN1C(=O)/C=C\c1ccccc1` reads -16.8% [at 11.4 µM]; that for `O=C1[C@H]2[C@H]3[C@H](O)[C@H](O)C/C(=N/OCc4ccccc4)[C@H]3CC[C@@H]2C(=O)N1Cc1ccc2c(c1)OCO2`, -14.6% [at 11.4 µM]; that for `Cc1noc(C)c1-c1cc(N2CCN(C)CC2)ncn1`, -0.596%. With `Cc1ccc(-c2nn3c(C)nnc3c3ccccc23)cc1S(=O)(=O)NCCN1CCOCC1`, the “activity, negative = inhibition” value is -18%. As to `CC1CCCN(CCCNC(=O)C2CC(=O)N(c3ccc(F)c(Cl)c3)C2)C1` (stereo not drawn), the concentration at half-maximal activity (AC50) was 15.8 µM (active). With `COc1ccc(-n2c(SC)nc(O)c(Cc3ccccc3)c2=O)cc1`, the “activity, negative = inhibition” value was -3.51%. As for `CC(=O)Nc1nnc(SCc2ccc(F)cc2)s1`, the “activity, negative = inhibition” value was -0.935%. Take `Cc1cc(NC(=O)c2cc(C(C)C)on2)no1`: the “activity, negative = inhibition” value was 20.3%.

In the case of `CCOc1ccc(C(=O)Nc2ccc(NC(=O)c3ccco3)c(Cl)c2)cc1Br`, the “activity, negative = inhibition” value was 0.903%. As for `Cc1cnc(CNc2ncnc3ccc(-c4ccccc4Cl)cc23)cn1`, the AC50 is 15.8 µM (active). For the compound `CCC(=O)Nc1ccc(C(=O)CSc2nnc(-c3ccc(O)cc3)n2CC2CCCO2)cc1OC` (stereo not drawn), the “activity, negative = inhibition” value is 2.81%. On to `O=C1[C@@H]2[C@H]3[C@H](O)[C@H](O)C/C(=N/OC[C@@H](O)COCc4ccco4)[C@H]3CC[C@H]2C(=O)N1c1ccc(F)cc1F`, for which the activity, negative = inhibition was -0.021% [at 11.4 µM]. `Brc1ccccc1OCCOCCOc1cccc2cccnc12`: the “activity, negative = inhibition” value is -2.81%.

Turning to `CN(Cc1ccco1)c1ncncc1-c1cccnc1`, the “activity, negative = inhibition” value was -2.43%.

`CCn1cc(C(=O)O)c(=O)c2cnc(N3CCNCC3)nc21`: the activity, negative = inhibition was 9.12% [at 25.6 µM]. As to `Cc1cccc(CN2CCN(CC(=O)O)C2=O)c1`, the “activity, negative = inhibition” value is -7.44%. Turning to `COC(=O)c1nc(NC(=O)c2ccccc2)n[nH]1`, the “activity, negative = inhibition” value was -23.8%.

`C[N+](C)(C)c1ncnc2c1ncn2[C@@H]1CCCCO1`: the activity, negative = inhibition is -6.66% [at 11.4 µM].

`Cc1cc(C(F)F)n2ncc(C(=O)NCc3ccccc3C(F)(F)F)c2n1`: the AC50 is 5.01 µM (active). As to `CCc1nnc(NC(=O)CSc2ncnc3c2cnn3-c2ccc(OC)cc2)s1`, the “activity, negative = inhibition” value is 0.15%. Regarding `CC(C)CN1CCCC2(CCN(S(=O)(=O)c3ccccc3)CC2)C1`, the “activity, negative = inhibition” value was -2.15%. Take `O=C(NCC1COc2ccccc2O1)C1CCN(S(=O)(=O)c2cccc3nsnc23)CC1` (stereo not drawn): the concentration at half-maximal activity (AC50) was 3.55 µM (active). The same measure, in the same setting: to `O=c1c2ccccc2sc2c(CO)ccc(NCCN3CCCCC3)c12` belongs 1.26 µM (active). Regarding `O=C(CSc1nc2ccccc2s1)N1c2ccccc2Sc2ccc(C(F)(F)F)cc21`, the “activity, negative = inhibition” value is -0.671%. For the compound `COC(=O)c1ccccc1OCC(=O)N1CCN(c2ccc(Cl)cc2)CC1`, the “activity, negative = inhibition” value is -8.14%. Turning to `O=[N+]([O-])c1ccccc1N=Nc1c(O)[nH]c2ccc(S(=O)(=O)O)cc12`, the activity, negative = inhibition is -12.1% [at 11.4 µM]. The same measure, in the same setting: the result for `Cc1cc(C)cc(N(C(=O)C2CCCC2)C2C=CS(=O)(=O)C2)c1` (stereo not drawn) reads -12.9%. For `Cc1cnc(NC(=O)CCCc2nc3ccccc3s2)s1`, the “activity, negative = inhibition” value is -11%. The same measure, in the same setting: to `COC(=O)[C@@H]1C[C@H]1[C@@H](NC(=O)c1ccccc1)c1ccccc1` belongs -12%; to `CC1=Nc2ccccc2/C1=C\c1nc(-c2ccc(C(F)(F)F)cc2)oc1O`, -8.17%. Turning to `c1ccc(-n2ncc3c2ncn2cnnc32)cc1`, the AC50 (usually the concentration at which the activity in the assay is half-maximal) was “inactive”. In the case of `COC(=O)[C@H](CCSC)NC(=O)NCc1ccccc1F`, the “activity, negative = inhibition” value is -3.07%. Turning to `CCCCCCCCCCCCC/C=C\[C@@H](O)[C@@H](N)CO`, the AC50 is 15.8 µM (active). The same measure, in the same setting: the result for `OCC1CCCN(Cc2ccc(-c3ccccc3)cc2)C1` (stereo not drawn) reads 0.1 µM (active). On the same count and under the same terms, to `CCOC(=O)c1c(NC(=O)CSc2nnc(C)s2)sc2c1CCCCC2` belongs 7.94 µM (active). As for `CN(C)c1ncnc2ccc(-c3ccccc3C#N)cc12`, the “activity, negative = inhibition” value was -2.25%.
